Several values for one entry are separate records, joined by “and”; a condition that tells them apart may be missing. Equal entries are not always repeated. Activity calls are given as the source filed them. The calls were made as follows: active = hit-call score of the fitted dose curve at least 0.9, where 1 is the maximum; inactive = score below 0.9.
Assay: BSK_BE3C_SRB: Viability Assessment in the BioMAP Diversity Plus: BE3C Assay (AID 2283028);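 as to AC50: fitted both ways so AC50 may mark signal gain or loss versus DMSO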
Details: primary human bronchial epithelial cells
Experimental: BSK_BE3C is a cell-based, multiplexed-readout assay that uses bronchial epithelial cell, a human lung primary cell, with measurements taken at 24 hours after chemical dosing in a 96-well plate.BSK_BE3C_SRB is an assay component measured in the BSK_BE3C assay. It measures 0.1% sulforhodamine related to cell death using Sulforhodamine staining technology.Data from the assay component BSK_BE3C_SRB was analyzed into 1 assay endpoint. This assay endpoint, BSK_BE3C_SRB, was analyzed with bidirectional fitting relative to DMSO as the negative control and baseline of activity. Using a type of viability reporter, gain or loss-of-signal activity can be used to understand changes in the signaling. Furthermore, this assay endpoint can be referred to as a primary readout, because this assay has produced multiple assay endpoints where this one serves a signaling function. To generalize the intended target to other relatable targets, this assay endpoint is annotated to the cell morphology intended target family, where the subfamily is cell conformation.
The levels of cell surface (or secreted, indicated by the prefix "s") biomarker endpoints were measured by ELISA. Overt cytotoxicity to cells in confluent adherent cultures (all systems other than the BT system) was assessed by measuring total protein levels using sulforhodamine B (SRB) staining in parallel cultures at the time of biomarker measurements, indicated as SRB endpoints. For proliferation assays for adherent cell types, individual cell types are cultured at sub-confluence and relative cell numbers quantified by SRB staining at time points optimized for each system (48 h: 3C and CASM3C systems; 72 h: BT and HDF3CGF systems; 96 h: SAg system). SRB was performed by staining cells with 0.1% SRB after fixation with 10% TCA and reading wells at 560 nm.Viability and proliferation of PBMC (T cells) was quantified by Alamar Blue reduction for the SAg and BT systems. For PBMC viability (referred to as PBMC Cytotoxicity within the assay endpoint names), cells were plated (75,000/well in a 96-well plate) and then chemical samples added for 1 h before addition of activators, SEB and TSST-1 (20 ng/mL final concentration each). Cells were incubated for 90 h. Then, Alamar Blue (20 uL/well) (Invitrogen, Cat DAL1100) was added for 6 h, and the plates were read with a fluorescence microplate reader at 546/580 nm (excitation/emission). For PBMC proliferation, cells were plated and activated as above but incubated for only 16 h prior to addition of Alamar Blue. Plates were read after 6 h.

SMILES	outcome	AC50
CCO[Si](CCC(F)(F)C(F)(F)C(F)(F)C(F)(F)C(F)(F)C(F)(F)F)(OCC)OCC	inactive	
O=C(O)C(F)(F)C(F)(F)OC(F)(F)F	inactive	
CC(C)(C)C(=O)CC(=O)C(F)(F)C(F)(F)C(F)(F)F	inactive	
CCCCCCCCC(F)(F)C(F)(F)C(F)(F)C(F)(F)C(F)(F)C(F)(F)F	inactive	
Cc1ccc(S(=O)(=O)OCC(F)(F)C(F)(F)C(F)(F)C(F)(F)C(F)(F)C(F)F)cc1	inactive	
NC(=O)C(F)(F)C(F)(F)C(F)(F)C(F)(F)F	inactive	
FC(F)(F)C(F)(F)CNCC(F)(F)C(F)(F)F	inactive	
CS(C)(=O)=O	inactive	
CCc1c(Br)c(Br)c(Br)c(Br)c1Br	inactive	
O=S(=O)(OCC(F)F)C(F)(F)F	inactive	
FC(F)(I)C(F)(F)C(F)(F)C(F)(F)I		50.1 µM (active) and 43.1 µM (active) and 44.2 µM (active)
CO[Si](OC)(c1ccccc1)c1ccccc1	inactive	
CCCCC(CC)COP(=O)(O)OCC(CC)CCCC (stereo not given)	inactive	
O=C(CC(=O)C(F)(F)C(F)(F)F)C(F)(F)F	inactive	
CCCCOCCOCCOC(=O)CCCCC(=O)OCCOCCOCCCC	inactive	
C#C[C@]1(O)CC[C@H]2[C@@H]3CCc4cc(OC)ccc4[C@H]3CC[C@@]21C	inactive	
CCCCCCOC(=O)c1ccccc1O	inactive	
CC(CCl)OP(=O)(OC(C)CCl)OC(C)CCl (stereo not given)	inactive	
FC(F)(F)C(F)(F)C(F)(F)C(F)(F)C(F)(F)C(F)(F)C(F)(F)I	inactive	
C=CC/C=C/C/C=C/C/C=C/C	inactive	

SMILES	outcome	AC50
O=C(Cl)C(F)(F)C(F)(F)C(F)(F)C(F)(F)C(F)(F)C(F)(F)C(F)(F)C(F)(F)F		58.5 µM (active) and 46.6 µM (active) and 47.3 µM (active)
FC(F)(F)C(F)(F)C(F)(F)C(F)(F)C(F)(F)C(F)(F)C(F)(F)Br	inactive	
C=CC(F)(F)C(F)(F)C(F)(F)C(F)(F)C(F)(F)C(F)(F)C(F)(F)C(F)(F)C=C	inactive	
FC(F)(F)C(F)(F)C(F)(F)C(F)(F)C(F)(F)CCI	inactive	
C=C(C)C(=O)OCC(F)(F)C(F)(F)C(F)(F)C(F)(F)C(F)(F)C(F)(F)C(F)(F)F	inactive	
O=C(O)C(F)(OC(F)(F)C(F)(OC(F)(F)C(F)(F)C(F)(F)F)C(F)(F)F)C(F)(F)F (stereo not given)	inactive	
O=C(O)C(F)(F)C(F)(F)C(F)(F)C(F)(F)F	inactive	
O=C(O)C(F)(F)C(F)(F)C(F)F	inactive	
FC(F)(F)C(F)(F)C(F)(F)CI	inactive	
CCCCCCCCCCCCCCCC[N+](C)(C)Cc1ccccc1		5.04 µM (active)
CCCCCCC(C)OC(=O)CCCCC(=O)OC(C)CCCCCC (stereo not given)	inactive	
O=C(O)C(F)(F)C(F)(F)C(F)(F)C(F)(F)C(F)(F)C(F)(F)C(F)(F)C(F)(F)Cl		41.3 µM (active) and 29.4 µM (active)
FC1CC(F)(F)C(F)(F)C1(F)F (stereo not given)	inactive	
FC(F)(Br)C(F)(F)C(F)(F)C(F)(F)C(F)(F)C(F)(F)Br	inactive	
FC(F)(F)C(F)(F)C(F)(F)C(F)(F)C(F)(F)C(F)(F)CCS	inactive	
OCCCC(F)(F)C(F)(F)C(F)(F)F	inactive	
OCC(F)(F)C(F)(F)C(F)(F)C(F)F	inactive	
O=C(O)C(F)(F)C(F)(F)F	inactive	
O=P(O)(O)OCCC(F)(F)C(F)(F)C(F)(F)C(F)(F)C(F)(F)C(F)(F)F	inactive	
FC(F)(F)C(F)(F)C(F)(F)N(C(F)(F)C(F)(F)C(F)(F)F)C(F)(F)C(F)(F)C(F)(F)F	inactive	
